# An excerpt weighted towards active compounds, which were near 15% of everything screened.
# ALOX12 inh: Primary qHTS assay for inhibitors of human arachidonate 12S-lipoxygenase (ALOX12): Round 2; Polyunsaturated fatty acid lipoxygenase ALOX12 (Homo sapiens), P18054; purified 12hLO, xylenol orange hydroperoxide absorbance; Potency, µM (highest dose often 108 µM), for the others: at the highest dose activity change, negative = inhibition, most hits filed as inhibitors; 580,000 tested, 1.1% active
#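 Purified human 12hLO at 150 nM in 25 mM Hepes, 0.01% Triton X-100, pH 7.0, preincubated 15 min at room temperature with compound. Reaction started with 40 uM arachidonic acid, 30 min at room temperature. Hydroperoxide measured by Fe-xylenol orange, 573/405 nm absorbance ratio.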
# DT40 TDP1 no CPT: qHTS for Inhibitors of human tyrosyl-DNA phosphodiesterase 1 (TDP1): qHTS in cells in absence of CPT. DT40 Tdp1-/- hTDP1 cells, no CPT, ATP luminescence, 48 h. Potency, µM (top dose mostly 46.2 µM), inactives show top-dose activity change, negative = growth inhibition, most hits filed as inhibitors. 420,000 tested, 15% active. AID 686978, 2013; also: nearly all actives have a fitted effect of over 55% in size
#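 Luminescent ATP content (CellTiter-Glo) served as the growth readout. Knockout chicken DT40 cells expressing human TDP1 were exposed to compounds without camptothecin for a minimum 48 hr at 37 °C.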
# TDP1 cell CPT: qHTS for Inhibitors of human tyrosyl-DNA phosphodiesterase 1 (TDP1): qHTS in cells in presence of CPT | chicken DT40 Tdp1-/-;hTDP1 cells + 20 nM CPT, ATP luminescence, 48 h | Potency, µM (top dose mostly 46.2 µM), for the others: at the highest dose activity change, negative = growth inhibition, actives largely listed as inhibitors | 420,000 tested, 12% active | AID 686979, 2013; also: nearly all actives have a fitted effect of over 55% in size
#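 Chicken DT40 Tdp1-/- cells complemented with human TDP1, 400 cells/well, exposed to compounds plus 20 nM camptothecin for at least 48 h at 37 C; viability read as ATP content by CellTiter-Glo luminescence.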
# RORg inh: qHTS for inhibitors of ROR gamma transcriptional activity. Drosophila S2 Gal4-RORgamma UAS-luciferase reporter, 20 h. Potency, µM (top dose mostly 53.6 µM), for the others: at the highest dose activity change, negative = inhibition, actives largely listed as inhibitors. 310,000 tested, 5.4% active. AID 2551, 2010; also: nearly all actives have a fitted effect of over 60% in size
# Target sequence (P51450 whole entry, looked up, the tested form may be a part): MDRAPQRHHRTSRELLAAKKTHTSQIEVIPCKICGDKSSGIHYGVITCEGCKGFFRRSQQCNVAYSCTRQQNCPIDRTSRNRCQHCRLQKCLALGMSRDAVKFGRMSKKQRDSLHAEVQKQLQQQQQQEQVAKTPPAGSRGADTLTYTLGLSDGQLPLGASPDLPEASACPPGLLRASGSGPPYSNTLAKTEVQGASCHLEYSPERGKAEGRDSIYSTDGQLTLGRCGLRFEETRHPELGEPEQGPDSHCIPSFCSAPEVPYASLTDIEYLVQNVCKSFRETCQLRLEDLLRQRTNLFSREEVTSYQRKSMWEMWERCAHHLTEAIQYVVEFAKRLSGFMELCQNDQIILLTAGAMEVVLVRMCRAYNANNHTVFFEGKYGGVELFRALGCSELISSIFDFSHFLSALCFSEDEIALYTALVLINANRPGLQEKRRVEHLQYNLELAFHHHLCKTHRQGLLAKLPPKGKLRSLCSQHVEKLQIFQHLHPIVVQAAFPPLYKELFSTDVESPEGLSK
#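 ROR gamma transcriptional activity was tracked as Gal4-UAS luciferase output in stably transfected Drosophila Schneider cells, with compound added 1 hr before 700 uM copper sulfate induction and a 20 hr ambient-temperature incubation.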
# VP16 counter: VP16 counterscreen qHTS for inhibitors of ROR gamma transcriptional activity; Drosophila S2 Gal4-VP16 UAS-luciferase, luminescence, 20 h; Potency, µM (top dose mostly 53.6 µM), for the others: at the highest dose activity, negative = inhibition, hits mostly inhibitors; 310,000 tested, 3.5% active; AID 2546, 2010;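 also: Gal4-VP16 expression switched on by copper sulfate through the metallothionein promoter; nearly all actives have a fitted effect of over 50% in size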
# ELG1 repair inh: qHTS screen for small molecules that inhibit ELG1-dependent DNA repair in human embryonic kidney (HEK293T) cells expressing luciferase-tagged ELG1. HEK293T ELG1-luciferase reporter, luminescence, 16 h; DNA damage induced by 5-fluorouridine. Potency, µM (highest dose often 46.1 µM), inactives show at the top dose activity change, negative = inhibition, most hits filed as inhibitors. 330,000 tested, 2.3% active; also: nearly all actives have a fitted effect of over 55% in size
#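 Quantitative HTS, concentration-response format. 2,000 cells/well co-treated with 5-fluorouridine and compound, 16 hr in 5% CO2 at 37 °C; ONE-Glo luminescence read after 30 min.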
# An asterisk follows results filed as active; ? = inconclusive; . = no result shown; [ ] = dose if it differs, or a comment. Calls follow the shape of the dose curve; as a rule, active = well fitted curve in the direction sought with a large enough effect; inconclusive = small, poorly fitted or top-dose-only effect, or another doubt; inactive = no such curve, though single readings can be large; an effect the other way counts as inactive or inconclusive. % is scaled to controls: 0 for no effect and ±100 for the full control effect; potency is read from the fitted curve at half-maximal effect.
SMILES,ALOX12 inh,DT40 TDP1 no CPT,TDP1 cell CPT,RORg inh,VP16 counter,ELG1 repair inh
COc1ccc2cc(C(=O)N(C)C3CCS(=O)(=O)C3)[nH]c2c1 (centres undefined),-6%,.,.,.,.,.
COc1ccc(NC(=O)C2(C)CCN2CCc2ccccc2)cc1OC (centres undefined),-3%,?,?,.,.,.
O=C(NC(c1ccc(Cl)cc1)c1ccsc1)C1CCN(CCOc2ccc(Cl)cc2)CC1 (centres undefined),32µM*,?,?,.,.,.
CCOc1cc(C(=O)N2CCC(CC3CC(c4cccc(Br)c4)=NO3)(C(=O)NCC3CCCCC3)CC2)cc(OCC)c1OCC (centres undefined),-2%,21µM*,?,21%,-9%,?
Cc1cc(S(=O)(=O)Nc2cc(C)c(O)c(C)c2)c(C)s1,?,2.9µM*,2.6µM*,?,?,4%
CCOC(=O)N1CCC(NC(=O)c2ccc3c(c2)sc2nc(-c4ccccc4)cn23)CC1,67%,9.2µM*,15µM*,?,-3%,3%
Cn1ncc(Cl)c1C(=O)N/N=C/c1ccccn1,9%,?,?,1%,-1%,-12%
Cc1ccc(C(=O)CSc2nc3ccccc3c(=O)[nH]2)cc1,?,8.2µM*,5.8µM*,15%,11%,?
CC(Cc1cccs1)N(Cc1ccccc1)C(=O)c1cccc(S(=O)(=O)N(C)C)c1 (centres undefined),8%,.,.,.,.,.
CC(c1ccccc1)n1c(-c2ccc(C(C)(C)C)cc2)n[nH]c1=S (centres undefined),.,?,0%,7.1µM*,7.1µM*,10%
COc1ccc(Cl)cc1NC(=O)c1nn(-c2ccc(C)cc2)c(=O)n(C)c1=O,-24%,-18%,16µM*,.,.,.
COC(=O)c1c(N2C(=O)[C@H]3[C@@H](C2=O)[C@]2(C(=O)Nc4c2ccc(C)c4C)N2CCC[C@@H]32)sc(C)c1C,-22%,16µM*,18µM*,15%,-12%,6.5µM*
CCC(C)NC(=O)CSc1nc2ccccc2o1 (centres undefined),12%,.,.,.,.,.
COc1cc2c(C(=O)N3CCN(c4cccc(Cl)c4)CC3)cn(C)c(=O)c2cc1OC,-14%,3.7µM*,5.2µM*,?,6%,?
CCc1nc2c(OCCOc3ccccc3)cccn2c1N(C)C(=O)C1CC1,.,?,16µM*,.,.,.
CCN1CCN(c2ccc(NS(=O)(=O)c3c(C)nc4sccn4c3=O)cc2Cl)CC1,-17%,?,?,.,.,.
CCCCC(=O)N(C)c1c(CC)nc2c(OCCOc3ccc(F)cc3)cccn12,4%,18µM*,15µM*,.,.,.
O=C(Nc1nccs1)c1ccc(Cl)cc1[N+](=O)[O-],-3%,-12%,-19%,10µM*,?,4%
COc1cc2c(cc1OC)C(C)N(C(=O)c1cc3ccccc3o1)CC2 (centres undefined),21%,?,8.2µM*,-25%,-12%,?
O=C(NCCc1ccccc1)c1cccc2c(-c3ccc(F)c(F)c3)coc12,-15%,-44%,-44%,.,.,.
Cc1cc(C(=O)N2CCN(C(c3ccccc3)c3ccccc3)CC2)on1,12%,23µM*,8.2µM*,-3%,-6%,-7%
COc1cccc(/C=C/c2ccc3cccc([N+](=O)[O-])c3n2)c1,7%,.,.,.,.,.
COc1ccc(NC(=O)C2CCCN2S(=O)(=O)c2cccs2)c([N+](=O)[O-])c1 (centres undefined),-1%,10µM*,21µM*,.,.,-15%
O=S(=O)(NCc1nc2cccnc2n1Cc1ccc(F)cc1)c1ccc2c(c1)CCCC2,-13%,?,18µM*,.,.,.
S=C(NCC1CCCO1)NC1CCCC1 (centres undefined),-17%,-9%,19%,13µM*,-22%,5%
SMILES,ALOX12 inh,DT40 TDP1 no CPT,TDP1 cell CPT,RORg inh,VP16 counter,ELG1 repair inh
COc1ccc(NC(=O)c2sc(=O)n(Cc3ccc(F)c(Cl)c3)c2C)cc1OC,4%,10µM*,23µM*,.,.,.
Cc1cccc(CNC(=O)c2oc3c(c2C)-c2nn(Cc4ccccc4Cl)cc2CC3)c1,-10%,21µM*,?,.,.,.
CC(=O)Nc1ccccc1NC(=O)CN(C)S(=O)(=O)c1ccc(C)cc1,0%,-14%,-15%,0%,6%,20%
COc1ccccc1CNC(=O)CCc1ccccc1,-3%,18µM*,?,?,28%,-3%
CN(Cc1ccccc1)Cc1c[nH]c2ccccc12,-29%,21µM*,5.8µM*,-11%,-2%,-5%
O=C(CCc1ncc(-c2ccc(Cl)cc2)o1)N1CCC(C(=O)N2CCOCC2)CC1,-8%,.,.,.,.,.
CCC(C)N1C(=O)S/C(=C/c2ccc3c(c2)n(C)c(=O)n3C)C1=O (centres undefined),-6%,23µM*,23µM*,-13%,-10%,-5%
O=C(Cc1ccccc1F)Nc1nc(-c2ccc(F)c(F)c2)cs1,?,2.1µM*,5.2µM*,?,-7%,-4%
N#Cc1ccc(CN2CCC(c3ccnn3CCO)CC2)cc1,-4%,.,.,.,.,.
Fc1cccc(-n2ncc(-c3nnnn3-c3ccccc3)c2C(F)(F)F)c1,7%,-23%,-6%,18%,-25%,-22%
O=C(Nc1ccc(F)cc1)N1CCN(C/C=C/c2ccccc2)CC1,0%,29µM*,?,?,0%,-28%
Cc1ccc(C)c(Cn2c(=O)n(CCCC(=O)NCc3ccco3)c(=O)c3ccccc32)c1,-5%,?,-28%,-1%,7%,-6%
Cc1nc2ccc(Cl)cc2cc1C(=O)NCC(=O)N1CCCCC1,19%,.,.,.,.,.
Cc1cccc(N2CCN(CC(=O)NCc3ccc(Cl)cc3)CC2)c1C,?,4.1µM*,?,-14%,5%,-23%
O=C(c1ccccc1F)N1CCC(Oc2ncccc2C(=O)N2CCCCC2)C1 (centres undefined),37%,.,.,.,.,.

# Screens deposited in PubChem by National Center for Advancing Translational Sciences (NCATS).
